Source: PubChem BioAssay AID743150 (Broad Institute, 2013)
Results with a measured potency or affinity are listed apart. Activity calls are given as the source filed them. How the calls were made is not given here.

Test: OVCAR4 cell viability loss – plate reader, dry powder, SA11, cytotoxicity control for PAX8 inhibitor project, dose response (AID 743150)
Settings: series mostly up to 35 µM

Row | SMILES | outcome
1 | N#C[C@@H]1[C@@H](c2ccc(C#Cc3ccccc3F)cc2)[C@H](CO)N1C(=O)C1CCCCC1 | inactive
2 | N#C[C@H]1[C@@H](c2ccc(C#Cc3cccc(F)c3)cc2)[C@@H](CO)N1C(=O)C1CCCC1 | inactive
3 | O=C(CN1C(=O)c2ccccc2S1(=O)=O)c1ccc(Cl)cc1Cl | inactive
4 | Cc1ccccc1OCC(=O)Nc1cccc(C(=O)O)c1 | inactive
5 | N#C[C@H]1[C@@H](c2ccc(C#CC3CCCCC3)cc2)[C@@H](CO)N1S(=O)(=O)c1ccccc1 | inactive
6 | O=C1/C(=C/c2cccc(Br)c2)SC(=S)N1CCC(=O)N(CCO)c1ccccc1 | inactive
7 | C[C@H](CO)N1C[C@H](C)[C@@H](CN(C)Cc2ccc(C(F)(F)F)cc2)Oc2ccc(NS(=O)(=O)c3ccccc3)cc2CC1=O | inactive
8 | CCCC#Cc1ccc([C@@H]2[C@H](C#N)N(S(=O)(=O)c3cccc(F)c3)[C@H]2CO)cc1 | inactive
9 | C[C@@H]1CN([C@@H](C)CO)S(=O)(=O)c2ccc(C#C[C@@H](C)O)cc2O[C@H]1CN(C)Cc1ccc(-c2ccccc2)cc1 | inactive
10 | COCC(=O)N1[C@H](CO)[C@H](c2ccc(-c3cccnc3)cc2)[C@@H]1C#N | inactive
11 | O=C(Nc1ccc(OCC(F)(F)C(F)F)c(C(F)(F)F)c1)c1ccccc1O | inactive
12 | COC(=O)[C@@]1(CCS(=O)(=O)c2ccccc2)N=C(c2ccc(OCCCO)cc2)O[C@H]1c1ccccc1 | inactive
13 | C[C@@H]1CN([C@@H](C)CO)S(=O)(=O)c2ccc(C#Cc3ccncc3)cc2O[C@H]1CN(C)C(=O)Nc1ccc2c(c1)OCO2 | inactive
14 | N#C[C@@H]1[C@@H](c2ccc(-c3cccc(F)c3)cc2)[C@H](CO)N1C(=O)NC1CCCC1 | inactive
15 | COc1cccc(C#Cc2ccc([C@@H]3[C@@H](C#N)N(C(=O)C4CCCCC4)[C@H]3CO)cc2)c1 | inactive
16 | CCCC#Cc1ccc([C@H]2[C@@H](C#N)N(C(=O)C3CCCCC3)[C@H]2CO)cc1 | inactive

Row | SMILES | outcome
17 | C[C@@H]1CN([C@H](C)CO)C(=O)CCCn2cc(nn2)CO[C@H]1CN(C)C(=O)Nc1ccc(-c2cccs2)cc1 | inactive
18 | C[C@H](CO)N1C[C@H](C)[C@@H](CN(C)Cc2ccc(-c3ccccc3)cc2)Oc2ccc(NS(=O)(=O)c3ccccc3)cc2CC1=O | inactive
19 | CN(C)CCCN(C(=O)CCOc1ccccc1)c1nc2c(F)cccc2s1 | inactive
20 | CCCn1c(C)cc(C(=O)CN2C(=O)c3ccccc3S2(=O)=O)c1C | inactive
21 | C[C@H](CO)N1C[C@H](C)[C@@H](CN(C)Cc2ccc(C(F)(F)F)cc2)OCCCC[C@H](C)Oc2ccc(NS(=O)(=O)c3ccc(F)cc3)cc2C1=O | inactive
22 | COc1ccccc1C#Cc1ccc([C@@H]2[C@@H](C#N)N(C(=O)C3CCCCC3)[C@H]2CO)cc1 | inactive
23 | N#C[C@@H]1[C@H](c2ccc(C#Cc3ccc(F)cc3)cc2)[C@@H](CO)N1C(=O)Nc1ccc(F)cc1 | inactive
24 | COc1ccccc1C#Cc1ccc([C@H]2[C@@H](CO)N(C(=O)C3CCCC3)[C@H]2C#N)cc1 | inactive
25 | COc1cccc(C#Cc2ccc([C@H]3[C@@H](CO)N(C(=O)c4ccccn4)[C@H]3C#N)cc2)c1 | inactive
26 | C[C@H](CO)N1C[C@H](C)[C@H](CN(C)C(=O)Nc2ccc(-c3cccs3)cc2)OCc2cnnn2CCCC1=O | inactive
27 | CC(=O)N1CCOc2ccc(S(=O)(=O)N3CCN(c4cccc(C(F)(F)F)c4)CC3)cc21 | inactive
28 | C[C@@H]1CN([C@H](C)CO)C(=O)CCCn2nncc2CO[C@H]1CN(C)Cc1ccc(Oc2ccccc2)cc1 | inactive
29 | COc1cccc(C#Cc2ccc([C@@H]3[C@@H](C#N)N(C(=O)C4CCCC4)[C@@H]3CO)cc2)c1 | inactive
30 | C[C@H]1CN([C@@H](C)CO)C(=O)Cc2cc(NC(=O)NC3CCCCC3)ccc2O[C@@H]1CN(C)Cc1ccc(-c2ccccc2)cc1 | inactive
31 | CCCC#Cc1ccc([C@@H]2[C@@H](C#N)N(S(=O)(=O)c3cccc(F)c3)[C@H]2CO)cc1 | inactive
